{"source": "PubChem BioAssay AID493168", "about": "(National Center for Advancing Translational Sciences (NCATS), 2011)", "note": "Results filed as inconclusive are left out. Active and inactive are the calls of the source. Calls come from the whole dose curve; as a rule, active = well fitted inhibition curve with a large enough effect; inconclusive = small, poorly fitted or top-dose-only effect, or effect the other way; inactive = flat fitted curve, though single readings scatter. Potency is the fitted concentration of half-maximal effect.", "data": [{"molecular_target": "Ubiquitin carboxyl-terminal hydrolase 2 (Homo sapiens) (UniProt O75604)", "sequence (O75604 whole entry, looked up)": "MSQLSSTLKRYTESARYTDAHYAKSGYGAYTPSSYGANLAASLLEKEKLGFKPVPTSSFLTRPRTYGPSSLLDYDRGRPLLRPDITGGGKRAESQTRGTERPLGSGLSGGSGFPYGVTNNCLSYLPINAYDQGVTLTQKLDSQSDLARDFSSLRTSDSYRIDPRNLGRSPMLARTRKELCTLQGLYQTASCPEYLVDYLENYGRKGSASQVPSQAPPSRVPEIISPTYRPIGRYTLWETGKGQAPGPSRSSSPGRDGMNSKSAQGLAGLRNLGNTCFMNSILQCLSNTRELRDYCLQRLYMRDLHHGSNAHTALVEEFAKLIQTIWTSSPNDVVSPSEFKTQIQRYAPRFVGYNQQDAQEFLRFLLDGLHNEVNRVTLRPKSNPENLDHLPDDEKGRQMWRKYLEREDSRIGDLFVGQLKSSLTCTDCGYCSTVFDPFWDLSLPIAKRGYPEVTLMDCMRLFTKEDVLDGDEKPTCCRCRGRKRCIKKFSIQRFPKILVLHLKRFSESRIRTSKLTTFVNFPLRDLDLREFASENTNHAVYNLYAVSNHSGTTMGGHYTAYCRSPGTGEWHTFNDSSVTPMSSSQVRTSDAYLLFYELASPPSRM", "test": "Confirmation Assay for Inhibitors of Ubiquitin-specific Protease USP2a Using CHOP2 as the Reporter; note: nearly all actives have a fitted effect of over 55% in size;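 for activity change, negative = inhibition: plate controls were DMSO wells for no effect and full inhibition by NEM control for full effect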", "details": "USP2 core, Ub-CHOP2 coupled reporter fluorescence; series mostly up to 38.3 µM; activity change, negative = inhibition: at the top concentration", "excerpt": "NIH Molecular Libraries Probe Centers Network [MLPCN] NIH Chemical Genomics Center [NCGC] MLSCN Grant: XO1-MH079852-01 PI Name: Nicholson, Ben. Progenra Inc, Malvern, PA NCGC Assay Overview: Homeostasis of cellular proteins is maintained through a combination of synthesis and degradation. The pathway that accounts for the majority of protein degradation is the ubiquitin-proteasomal pathway. Ubiquitin (Ub) is highly conserved in all cells and the generation of a multi-Ub chain typically targets proteins for degradation by the proteasome. However, ubiquitination is highly reversible and dynamic. Deubiquitination, the reverse process, is catalyzed through the action of enzymes referred to as isopeptidases or deubiquitinating enzymes (DUBs). This group of enzymes is collectively responsible for maintaining adequate pools of free ubiquitin and regulating the ubiquitination status of cellular proteins. The class of DUBs referred to as the ubiquitin-specific proteases (USP) family functions endoproteolytically to cleave Ub chains from a wide range of protein substrates. USP2a deubiquitinates fatty acid synthase (FASN) which has recently been identified as an emerging oncology target. To identify inhibitors of USP2a a cell-free assay was employed. […] The reporter enzyme chosen is an […] called CHOP2, which is activated when the Ub is cleaved by USP2. The free and now activated reporter can subsequently act on its reporter substrate. Thus, this coupled assay gives a fluorescent read-out at excitation/emission wavelengths of 485/531. The assay was developed by Progenra, Inc. and has been licensed for sale by LifeSensors, Inc. as Ub-CHOP2-Reporter-Kit (#PR1101).\nNCGC Assay Protocol Summary: The assay buffer, prepared fresh at the day of the assay, contains 20mM Tris-HCl pH 8.0, 2mM CaCl2, 2mM beta-Mercaptoethanol, 0.05% CHAPS. 3ul of 20nM (10nM final) USP2 core, which is stored on ice, is dispensed into a medium-binding black solid Kalypsys 1,536 well plate using the Kalypsys dispenser. The assay plate is then pinned with 23nL compound with the Kalypsys pintool in columns 5-48. The controls are pinned as follows: column 1 two-fold dilutions of 2M NEM in duplicate; column 2 2M NEM (final concentration 38.2mM); column 3&4 DMSO. The assay plate is incubated at RT for 30min. Subsequently, 1.5uL of 100nM (25nM final) Ub-CHOP2 and 1.5uL of 100nM (25nM final) Reporter Substrate (both stored on ice and protected from light) were dispensed into the plate using the Kalypsys dispenser. Plates were read after 60min RT incubation on a ViewLux (Perkin Elmer) plate reader using the following wavelengths Ex 485nm /Em 531nm. Data were normalized to the to AC100 inhibition (NEM). Concentration-response curves were fitted to the normalized data and the concentration-response curves were then classified based on curve quality (r2), response magnitude and degree of measured activity. The time zero reading was used to flag fluorescence artifacts. Keywords: ubiquitination, deubiquitination, proteases, profluorescent, MLSMR, MLPCN, NIH Roadmap, qHTS, NCGC", "values": [{"smiles": "O=C1NC(=O)N(Cc2ccco2)C(=O)/C1=C/c1cccn1CCOc1ccccc1Cl", "activity change, negative = inhibition": "-3.58% (inactive)"}, {"smiles": "Cc1nn(Cc2ccc(Cl)cc2Cl)c(Cl)c1C(=O)Nc1ccc(OC(F)F)cc1", "activity change, negative = inhibition": "1.17% (inactive)"}, {"smiles": "O=C1CC(=O)N(Cc2ccccc2)C(=O)N1CCCCCCN1C(=O)CC(=O)N(Cc2ccccc2)C1=O", "activity change, negative = inhibition": "-1.12% (inactive)"}, {"smiles": "O=c1[nH]c(=S)n(Cc2ccco2)c(O)c1C=NCc1cccs1", "activity change, negative = inhibition": "-18.4% (inactive)"}, {"smiles": "CC(=Nc1ccc2c(c1)CCC2)c1c(O)n(C)c(=O)n(C)c1=O", "activity change, negative = inhibition": "0.651% (inactive)"}, {"smiles": "COc1ccc(S(=O)(=O)Cc2ccc(C(=O)N3CCC4(CC3)OCCO4)o2)cc1", "activity change, negative = inhibition": "-0.023% (inactive)"}, {"smiles": "CCCC1=C(C(=O)OCC)C2(C(=O)Nc3ccc(C)cc32)C(C#N)=C(N)O1", "note": "(stereo not drawn)", "activity change, negative = inhibition": "3.9% (inactive)"}, {"smiles": "O=c1[nH]c(=O)n(Cc2ccc(F)cc2)c(O)c1C=NCCCn1ccnc1", "activity change, negative = inhibition": "-3.8% (inactive)"}, {"smiles": "O=C1NC(=S)N(c2ccccc2)C(=O)/C1=C/c1ccco1", "Potency": "14.7 µM (active)"}, {"smiles": "O=C(COc1ccc(S(=O)(=O)N2CCOCC2)cc1)N1CCN(Cc2ccc3c(c2)OCO3)CC1", "activity change, negative = inhibition": "0.801% (inactive)"}, {"smiles": "O=C(O)c1cccc2c1NC(C(=O)O)C1CC(Sc3ccccc3[N+](=O)[O-])C(Cl)C21", "note": "(stereo not drawn)", "Potency": "7.36 µM (active)"}, {"smiles": "COc1ccc(NC(=O)c2c(C)nn(Cc3ccccc3Cl)c2Cl)cc1Cl", "activity change, negative = inhibition": "1.39% (inactive)"}, {"smiles": "Nc1ccc(S(=O)(=O)N2CCCCC2c2cccnc2)cc1", "note": "(stereo not drawn)", "activity change, negative = inhibition": "5.3% (inactive)"}, {"smiles": "OC(c1ccncc1)(c1ccc(F)cc1)c1ccc(F)cc1", "activity change, negative = inhibition": "-3.95% (inactive)"}, {"smiles": "FC(F)(F)c1ccc2c(c1)N(CCCN1CCN(CCCl)CC1)c1ccccc1S2", "activity change, negative = inhibition": "0.492% (inactive)"}, {"smiles": "NC(N)=N/N=C/c1ccc(N(c2ccccc2)c2ccccc2)cc1", "Potency": "16.5 µM (active)"}, {"smiles": "O=C1NC(=O)N(Cc2ccco2)C(=O)/C1=C/C=C/c1ccco1", "Potency": "13.1 µM (active)"}, {"smiles": "CC1Oc2cc3c(-c4c(O)cc(O)c5c(O)c6c(cc45)OC(C)C(C)C6=O)c(O)cc(O)c3c(O)c2C(=O)C1C", "note": "(stereo not drawn)", "Potency": "13.1 µM (active)"}]}]}
